Broadly, the AC50 is the midpoint of the concentration-response curve, whichever way the signal moves.

The text below walks through data of PubChem BioAssay (EPA / NIEHS).

Read-out in assay [1]: Monokine induced gamma interferon (MIG), CXCL9 (gene 4283)
Nature of the assay: BSK_hDFCGF_MIG: BioMAP Diversity Plus: hDFCGF Assay for Monokine induced gamma interferon (MIG) Biomarker Activity (AID 2283063). The following applies: primary human foreskin fibroblasts; actives raise or lower the signal. The procedure, abridged:
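ELISA read-out of MIG from primary human dermal fibroblasts 24 h post-dosing. Gain or loss of signal fitted bidirectionally, DMSO as baseline.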

Read-out in assay [2]: Matrix Metallopeptidase 1 (MMP1), MMP1 (gene 4312)
Nature of the assay: BSK_hDFCGF_MMP1: BioMAP Diversity Plus: hDFCGF Assay for Matrix Metallopeptidase 1 (MMP1) Biomarker Activity (AID 2283064). The following applies: primary human foreskin fibroblasts; actives raise or lower the signal. The procedure, abridged:
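Primary human foreskin fibroblasts in the hDFCGF system were dosed with test chemical, and MMP1 was measured by ELISA 24 h later. Values come from bidirectional curve fitting against the DMSO baseline.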

Read-out in assay [3]: Vascular cell adhesion molecule 1 (VCAM1), VCAM1 (gene 7412)
Nature of the assay: BSK_hDFCGF_VCAM1: BioMAP Diversity Plus: hDFCGF Assay for Vascular cell adhesion molecule 1 (VCAM1) Biomarker Activity (AID 2283065).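 On AC50: VCAM-1 protein level quantified by ELISA after 24 h chemical exposure.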 The following applies: primary human foreskin fibroblasts; actives raise or lower the signal. An outline of the steps: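 Primary human foreskin fibroblasts (hDFCGF system) were dosed with chemical and VCAM-1 was measured by ELISA 24 h later. Bidirectional curve fitting used DMSO as negative control and activity baseline.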

Read-out in assay [4]: Intercellular Adhesion Molecule 1 (ICAM1), ICAM1 (gene 3383)
The experiment in a line: BSK_KF3CT_ICAM1: BioMAP Diversity Plus: KF3CT Assay for Intercellular Adhesion Molecule 1 (ICAM1) Biomarker Activity (AID 2283067). The following applies: primary human keratinocytes with fibroblasts; actives raise or lower the signal. The procedure, abridged:
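Human keratinocyte plus foreskin fibroblast primary co-culture was exposed to chemical for 24 h. ICAM-1 was then quantified by ELISA, and the data were fit bidirectionally against DMSO as the negative control and baseline.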

Read-out in assay [5]: Interferon-gamma inducible Protein 10 (IP10), CXCL10 (gene 3627)
The experiment in a line: BSK_KF3CT_IP10: BioMAP Diversity Plus: KF3CT Assay for Interferon-gamma inducible Protein 10 (IP10) Biomarker Activity (AID 2283068). The following applies: primary human keratinocytes with fibroblasts; actives raise or lower the signal. The procedure, abridged:
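In a primary skin co-culture of keratinocytes and fibroblasts, IP-10 is quantified by ELISA at 24 h after dosing. SRB staining of parallel wells monitors overt toxicity. Curves are fitted both directions against DMSO.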

Assay [6] in a line: BSK_KF3CT_SRB: Viability Assessment in the BioMAP Diversity Plus: KF3CT Assay (AID 2283069).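 Further: total protein by sulforhodamine B staining as a cytotoxicity measure; read 24 h after compound addition.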 Conditions: primary human keratinocytes with fibroblasts. The procedure, abridged: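 Human primary keratinocyte plus foreskin fibroblast co-culture exposed to chemicals for 24 h. Total protein measured by 0.1% sulforhodamine B staining after 10% TCA fixation, read at 560 nm; bidirectional fitting versus DMSO baseline.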

Read-out in assay [7]: Interleukin-1 alpha (IL1a), IL1A (gene 3552)
The experiment in a line: BSK_KF3CT_IL1a: BioMAP Diversity Plus: KF3CT Assay for Interleukin-1 alpha (IL1a) Biomarker Activity (AID 2283070). The following applies: primary human keratinocytes with fibroblasts; actives raise or lower the signal. An outline of the steps:
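Human keratinocyte plus foreskin fibroblast primary co-culture, sampled 24 h after chemical dosing. IL-1a measured by ELISA; responses fitted bidirectionally against DMSO baseline (negative control), so gain or loss of signal both count.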

Read-out in assay [8]: TIMP metallopeptidase inhibitor 2 (TIMP2), TIMP2 (gene 7077)
The experiment in a line: BSK_KF3CT_TIMP2: BioMAP Diversity Plus: KF3CT Assay for TIMP metallopeptidase inhibitor 2 (TIMP2) Biomarker Activity (AID 2283071). Conditions: primary human keratinocytes with fibroblasts; actives raise or lower the signal. An outline of the steps: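 Co-culture of human primary keratinocytes and foreskin fibroblasts, measured 24 h after chemical dosing. TIMP-2 quantified by ELISA and fitted in both directions relative to DMSO. Cytotoxicity checked in parallel cultures by SRB total-protein staining.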

Read-out in assay [9]: Transforming growth factor beta 1 (TGFb1), TGFB1 (gene 7040)
Nature of the assay: BSK_KF3CT_TGFb1: BioMAP Diversity Plus: KF3CT Assay for Transforming growth factor beta 1 (TGFb1) Biomarker Activity (AID 2283072). Conditions: primary human keratinocytes with fibroblasts; actives raise or lower the signal. An outline of the steps:
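Human keratinocyte/foreskin fibroblast co-culture; TGF-b1 measured by ELISA 24 h after dosing, fitted bidirectionally versus DMSO. Cytotoxicity checked in parallel cultures by total protein (SRB staining, 560 nm).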

Read-out in assay [10]: C-C motif chemokine 2 (Homo sapiens) (UniProt P13500)
Nature of the assay: BSK_KF3CT_MCP1: BioMAP Diversity Plus: KF3CT Assay for Monocyte Chemoattractant Protein 1 (MCP1/CCL2) Biomarker Activity (AID 2283073). Conditions: primary human keratinocytes with fibroblasts; actives raise or lower the signal. The procedure, abridged: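 Human keratinocyte plus foreskin fibroblast primary co-culture exposed to chemical for 24 h. MCP-1 levels measured by ELISA. Bidirectional curve fitting relative to DMSO negative control as baseline.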

Read-out in assay [11]: Matrix Metallopeptidase 9 (MMP9), MMP9 (gene 4318)
The experiment in a line: BSK_KF3CT_MMP9: BioMAP Diversity Plus: KF3CT Assay for Matrix Metallopeptidase 9 (MMP9) Biomarker Activity (AID 2283074).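 On AC50: MMP9 protein level quantified by ELISA in the co-culture.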 Conditions: primary human keratinocytes with fibroblasts; actives raise or lower the signal. The procedure, abridged:
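Keratinocyte plus foreskin fibroblast human primary skin co-culture was dosed with chemical and MMP-9 was quantified by ELISA 24 h later. Bidirectional curve fitting used DMSO as negative control and activity baseline.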

Read-out in assay [12]: urokinase plasminogen activator (uPA), PLAU (gene 5328)
Nature of the assay: BSK_KF3CT_uPA: BioMAP Diversity Plus: KF3CT Assay for urokinase plasminogen activator (uPA) Biomarker Activity (AID 2283075). The following applies: primary human keratinocytes with fibroblasts; actives raise or lower the signal. The procedure, abridged: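 Human keratinocyte plus foreskin fibroblast primary co-culture exposed to chemical for 24 h. uPA levels were quantified by ELISA, and activity was fitted bidirectionally against a DMSO negative-control baseline.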

Read-out in assay [13]: CD40, CD40 (gene 958)
The experiment in a line: BSK_LPS_CD40: BioMAP Diversity Plus: LPS Assay for CD40 Biomarker Activity (AID 2283076). Conditions: primary human HUVEC with PBMC; actives raise or lower the signal. The procedure, abridged:
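Primary human umbilical vein endothelial cells co-cultured with peripheral blood mononuclear cells, LPS-stimulated, were dosed with chemical and read 24 h later. CD40 levels were measured by ELISA and fitted bidirectionally against DMSO as negative control and baseline.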

Read-out in assay [14]: E-selectin (Homo sapiens) (UniProt P16581)
Nature of the assay: BSK_LPS_Eselectin: BioMAP Diversity Plus: LPS Assay for Eselectin Biomarker Activity (AID 2283077). The following applies: primary human HUVEC with PBMC; actives raise or lower the signal. An outline of the steps:
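Human umbilical vein endothelial cells co-cultured with peripheral blood mononuclear cells under LPS stimulation; E-selectin measured by ELISA 24 h after chemical dosing. Activity fitted bidirectionally against DMSO as negative control and baseline.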

Read-out in assay [15]: Interleukin-8 (IL8), CXCL8 (gene 3576)
The experiment in a line: BSK_LPS_IL8: BioMAP Diversity Plus: LPS Assay for Interleukin-8 (IL8) Biomarker Activity (AID 2283078). Conditions: primary human HUVEC with PBMC; actives raise or lower the signal. The procedure, abridged: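 Human umbilical vein endothelial cells co-cultured with PBMC were stimulated with LPS; IL-8 levels were measured by ELISA 24 h after chemical dosing. Activity was fitted bidirectionally against DMSO as negative control and baseline.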

A short description of assay [16]: BSK_LPS_SRB: Viability Assessment in the BioMAP Diversity Plus: LPS Assay (AID 2283079).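 Further: total protein by sulforhodamine B absorbance as a cytotoxicity measure; measured one day after compound addition.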 Conditions: primary human HUVEC with PBMC. The procedure, abridged: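 Human umbilical vein endothelial cells co-cultured with PBMC (LPS system) were dosed for 24 h. Total protein was stained with 0.1% sulforhodamine B after 10% TCA fixation, read at 560 nm, and fitted bidirectionally against DMSO baseline.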

Read-out in assay [17]: Interleukin-1 alpha (IL1a), IL1A (gene 3552)
The experiment in a line: BSK_LPS_IL1a: BioMAP Diversity Plus: LPS Assay for Interleukin-1 alpha (IL1a) Biomarker Activity (AID 2283080). The following applies: primary human HUVEC with PBMC; actives raise or lower the signal. The procedure, abridged: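 Human umbilical vein endothelial cells co-cultured with peripheral blood mononuclear cells were LPS-stimulated and exposed to test chemicals for 24 h. IL-1 alpha was quantified by ELISA, with bidirectional curve fitting against DMSO as the negative control and baseline.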

Read-out in assay [18]: Monocyte Chemoattractant Protein-1 (MCP1), CCL2 (gene 6347)
The experiment in a line: BSK_LPS_MCP1: BioMAP Diversity Plus: LPS Assay for Monocyte Chemoattractant Protein-1 (MCP1) Biomarker Activity (AID 2283081).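 On AC50: secreted MCP-1 protein quantified by ELISA in culture supernatant.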 The following applies: primary human HUVEC with PBMC; actives raise or lower the signal. An outline of the steps: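 HUVEC plus PBMC co-culture (human primary cells, LPS system) exposed to test chemical for 24 h; MCP-1 measured by ELISA. Bidirectional curve fitting against DMSO baseline; parallel SRB total-protein staining flags overt cytotoxicity.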

Read-out in assay [19]: Plasminogen activator inhibitor-1 (PAI1), SERPINE1 (gene 5054)
The experiment in a line: BSK_hDFCGF_PAI1: BioMAP Diversity Plus: hDFCGF Assay for Plasminogen activator inhibitor-1 (PAI1) Biomarker Activity (AID 2283066). The following applies: primary human foreskin fibroblasts; actives raise or lower the signal. An outline of the steps:
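Human foreskin fibroblast primary cells, 24 h chemical exposure; PAI-1 measured by ELISA. Bidirectional fitting relative to DMSO; parallel cultures stained with SRB for total protein to flag overt cytotoxicity.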

Assay [20] in a line: BSK_LPS_PGE2: BioMAP Diversity Plus: LPS Assay for Prostaglandin E2 (PGE2) Biomarker Activity (AID 2283082). The following applies: primary human HUVEC with PBMC; actives raise or lower the signal. The procedure, abridged: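 HUVEC plus human PBMC co-culture stimulated with LPS; secreted PGE2 quantified by ELISA 24 h after chemical dosing. Activity fitted bidirectionally against DMSO baseline; parallel SRB staining (0.1% SRB after 10% TCA fixation, 560 nm) flags overt cytotoxicity.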

Calls of active or inactive are those of the source. How the source made its calls: active means hit-call score of the fitted dose curve at least 0.9, where 1 is the maximum; inactive means score below 0.9.

Sequence of E-selectin (Homo sapiens) (P16581 whole entry, looked up): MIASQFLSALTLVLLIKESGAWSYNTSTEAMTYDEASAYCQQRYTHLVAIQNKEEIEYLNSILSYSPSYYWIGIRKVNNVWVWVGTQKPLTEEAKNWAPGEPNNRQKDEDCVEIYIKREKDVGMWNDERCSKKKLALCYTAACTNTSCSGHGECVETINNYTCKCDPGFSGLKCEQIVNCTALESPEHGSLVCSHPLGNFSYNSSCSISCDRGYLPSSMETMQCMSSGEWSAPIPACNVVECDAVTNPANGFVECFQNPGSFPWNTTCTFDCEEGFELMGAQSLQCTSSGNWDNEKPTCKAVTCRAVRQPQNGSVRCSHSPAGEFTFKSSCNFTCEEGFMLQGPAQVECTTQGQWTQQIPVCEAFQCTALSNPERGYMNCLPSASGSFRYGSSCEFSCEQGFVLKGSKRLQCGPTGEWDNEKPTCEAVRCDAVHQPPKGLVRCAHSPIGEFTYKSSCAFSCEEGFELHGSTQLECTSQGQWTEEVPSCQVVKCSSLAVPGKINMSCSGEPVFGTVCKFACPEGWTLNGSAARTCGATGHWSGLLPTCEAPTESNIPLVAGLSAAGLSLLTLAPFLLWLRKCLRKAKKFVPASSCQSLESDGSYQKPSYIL

For `CCc1cc(SCc2sc(-c3ccc(C(F)(F)F)cc3)nc2CN2CCN(c3ccc(OC)cc3)CC2)ccc1OCC(=O)O`, the concentration at half-maximal activity (AC50) is 3.38 µM (active) in assay [1]; 1.8 µM (active) in assay [2]; 3.57 µM (active) in assay [3]; 7.27 µM (active) in assay [4]; 3.58 µM (active) in [5]; 3.42 µM (active) in assay [6]. Further, the AC50 in [7] is 7.25 µM (active); in assay [8], 7.31 µM (active); in assay [9], 4.39 µM (active); in assay [10], 4.26 µM (active); in [11], 4.08 µM (active); in assay [12], 5.22 µM (active). The AC50 in [13] is 6.6 µM (active); in assay [14], 14.8 µM (active); in assay [15], 33.6 µM (active); in assay [16], 13.4 µM (active); in [17], 30.6 µM (active); in assay [18], 12.3 µM (active).
Turning to `CCNc1ccccc1`, the outcome in assay [1], in [2], in assay [3], in assay [19], in [4] and in assay [5] was inactive. In addition, the result in [6], in assay [7], in [8], in [9], in assay [10] and in assay [11] was inactive. The outcome in assay [12], in assay [13], in assay [15], in assay [16], in assay [17] and in assay [18] was inactive. Also, the outcome in assay [20] was inactive.
For the compound `O=C(O)CCN(C1(C(=O)NO)CCCC1)S(=O)(=O)c1ccc(Oc2ccc(F)cc2)cc1`, the result in [1], in assay [2], in assay [3], in [4], in [5] and in assay [6] was inactive. Besides, the result in assay [7], in [8], in assay [9], in [10], in assay [11] and in assay [12] was inactive. For the same compound, the result in [13], in assay [14], in assay [15], in assay [16], in assay [17] and in [18] was inactive. Also, in assay [20], the result was inactive.
